Experimental findings from PubChem BioAssay (EPA / NIEHS) are described below.

Structures are written as SMILES. Active and inactive are the calls of the source. How the source made its calls: active means hit-call score of the fitted dose curve at least 0.9, where 1 is the maximum; inactive means score below 0.9.

Assay [1] can be described thus: APR_HepG2_CellCycleArrest_24hr: Apredica 24-hour HepG2 Assay for Cell Cycle Arrest (AID 2282905).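 Further: cell cycle arrest scored as ratio of 2N to 4N nuclear DNA content.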 The settings on record: imaging, actives raise or lower the signal. Put shortly:
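Compounds at 0.39–200 uM (0.5% DMSO) for 24 h, then fixed and Hoechst 33342 stained. Cell-cycle analysis of nuclear DNA content by high-content imaging, fitted bidirectionally versus DMSO.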

Assay [2] can be described thus: APR_HepG2_StressKinase_1hr: Apredica 1-hour HepG2 Assay for Stress Kinase (AID 2282906). The following applies: HepG2 stress kinase (phospho-c-Jun) imaging, actives raise or lower the signal. In short, it runs like this:
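HepG2 cells dosed 0.39-200 uM (0.5% DMSO) for 1 h, then formaldehyde-fixed. Stress kinase read by phospho-c-Jun immunofluorescence using high-content imaging; bidirectional fit vs DMSO.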

Assay [3] is described as follows: APR_HepG2_CellLoss_24hr: Apredica 24-hour HepG2 Assay for Cell Loss (AID 2282908). The settings on record: high-content imaging. In short, it runs like this: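 HepG2 cells exposed 24 hr to 0.39–200 uM compound in duplicate at 0.5% v/v final DMSO. Cells fixed in 3.7% formaldehyde and Hoechst 33342-stained. Cell number came from nuclear imaging at 20x. Bidirectional fit versus DMSO.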

The nature of assay [4]: APR_HepG2_MicrotubuleCSK_24hr: Apredica 24-hour HepG2 Assay for Microtubule CSK Stabilty (AID 2282909). The following applies: HepG2 microtubule cytoskeleton imaging, actives raise or lower the signal. In short, it runs like this: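 HepG2 cells were treated 24 hr with compound at 0.39–200 uM in duplicate (0.5% DMSO final), then fixed and permeabilized. Alpha-tubulin immunofluorescence was imaged by high-content microscopy, with bidirectional fitting against DMSO and taxol as positive control.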

A short description of assay [5]: APR_HepG2_MitoticArrest_24hr: Apredica 24-hour HepG2 Assay for Mitotic Arrest (AID 2282910). The settings on record: high-content imaging, actives raise or lower the signal. Put shortly:
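Compounds are dosed onto HepG2 cells across ten concentrations up to 200 uM for 24 hr. Cells are then fixed in 3.7% formaldehyde, permeabilised, and labelled for phospho-histone H3 and nuclei; images are scored by cell cycle analysis and fitted bidirectionally relative to DMSO.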

Assay [6] in a line: APR_HepG2_MitoMembPot_24hr: Apredica 24-hour HepG2 Assay for Mitochondrial Membrane Potential (AID 2282911). The settings on record: imaging, actives raise or lower the signal. Put shortly:
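HepG2 cells exposed 24 h to 0.39–200 uM compounds in duplicate, 0.5% v/v DMSO final. MitoTracker Red CMXRos 250 nM loaded 30 min before formaldehyde fixation; high-content imaging at 20x, bidirectional fit versus DMSO.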

Assay [7] in a line: APR_HepG2_MitoMass_24hr: Apredica 24-hour HepG2 Assay for Mitochondrial Mass (AID 2282912). The settings on record: high-content imaging, actives raise or lower the signal. Put shortly: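 HepG2 cells exposed 24 hr to 0.39–200 uM compound, 0.5% v/v DMSO, in duplicate. Stained before fixation with 250 nM MitoTracker Red CMXRos for 30 min, then imaged at 20x with Hoechst nuclei. Fitted in both directions against DMSO.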

The nature of assay [8]: APR_HepG2_p53Act_24hr: Apredica 24-hour HepG2 Assay for p53 Activation (AID 2282913).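 Further: p53 protein immunofluorescence averaged per cell in HepG2 with Hoechst nuclei.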 The settings on record: high-content imaging, actives raise or lower the signal. Put shortly: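 HepG2 cells exposed 24 h to compounds at 0.39–200 uM in duplicate, 0.5% v/v DMSO final; fixed, permeabilized, stained with anti-p53 antibody and Hoechst 33342; fluorescence imaging; bidirectional curve fit versus DMSO.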

Assay [9] in a line: APR_HepG2_CellLoss_72hr: Apredica 72-hour HepG2 Assay for Cell Loss (AID 2282915). The settings on record: high-content imaging. Put shortly:
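Cell number comes from Hoechst 33342-labelled nuclei, imaged at 20x after 3.7% formaldehyde fixation. Dosing was 0.39–200 uM, ten concentrations in duplicate, 0.5% DMSO final, for 72 h. Bidirectional fit relative to DMSO baseline.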

Assay [10] can be described thus: APR_HepG2_P-H2AX_72hr: Apredica 72-hour HepG2 Assay for H2AX Phosphorylation (AID 2282916).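 Further: phospho-histone H2A.x immunostain intensity per cell marking DNA damage.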 The settings on record: imaging, actives raise or lower the signal. Put shortly:
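HepG2 cells treated 72 h at 0.39–200 uM, 0.5% DMSO final, duplicates. Formaldehyde-fixed, Triton-permeabilised, immunostained for phospho-H2A.x with Hoechst; fluorescence imaged at 20x, bidirectional fit versus DMSO.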

Assay [11] in a line: APR_HepG2_MitoMembPot_72hr: Apredica 72-hour HepG2 Assay for Mitochondrial Membrane Potential (AID 2282917). The settings on record: imaging, actives raise or lower the signal. In short, it runs like this: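 Membrane potential read by MitoTracker Red CMXRos (250 nM, 30 min, pre-fixation) fluorescence imaging of HepG2 after 72 hr exposure. Ten concentrations, 0.39–200 uM, duplicate wells, 0.5% DMSO; fitted in both directions against DMSO baseline.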

Assay [12] is described as follows: APR_HepG2_MitoticArrest_72hr: Apredica 72-hour HepG2 Assay for Mitotic Arrest (AID 2282918). The following applies: high-content imaging, actives raise or lower the signal. In short, it runs like this:
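HepG2 cells treated 72 h at 0.39–200 uM, 0.5% DMSO final; formaldehyde-fixed, stained with Hoechst 33342 and phospho-histone H3 antibody, imaged by high-content fluorescence; bidirectional fit versus DMSO.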

The nature of assay [13]: APR_HepG2_MicrotubuleCSK_72hr: Apredica 72-hour HepG2 Assay for Microtubule CSK Stabilty (AID 2282919). The following applies: HepG2 microtubule cytoskeleton, high-content imaging, actives raise or lower the signal. In short, it runs like this:
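Read-out is tubulin fluorescence intensity from high-content imaging of HepG2 cells, with nuclei identified by Hoechst 33342. Treatment lasts 72 h at 0.39–200 uM, and curves are fitted bidirectionally against the DMSO negative control.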

Assay [14] can be described thus: APR_HepG2_P-H2AX_24hr: Apredica 24-hour HepG2 Assay for H2AX Phosphorylation (AID 2282920). The settings on record: high-content imaging, actives raise or lower the signal. Put shortly: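 HepG2 cells dosed 24 h at 0.39–200 uM (10 points, duplicate, 0.5% DMSO final). Formaldehyde-fixed and permeabilized, then immunostained for phospho-H2A.x with Hoechst. Fluorescence quantified by high-content imaging, fitted bidirectionally versus DMSO.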

Assay [15] is described as follows: APR_HepG2_StressKinase_72hr: Apredica 72-hour HepG2 Assay for Stress Kinase (AID 2282921). The following applies: HepG2 stress kinase (phospho-c-Jun) imaging, actives raise or lower the signal. In short, it runs like this: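 HepG2 cells treated 72 hr with 0.39–200 uM compound, 0.5% v/v DMSO, duplicate wells. After formaldehyde fixation and Triton permeabilization, stained with anti-phospho-c-Jun (1:500) and Cy3 secondary, imaged at 20x. Fitted in both directions against DMSO.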

Assay [16] is described as follows: APR_HepG2_StressKinase_24hr: Apredica 24-hour HepG2 Assay for Stress Kinase (AID 2282922). The settings on record: HepG2 stress kinase (phospho-c-Jun) imaging, actives raise or lower the signal. Put shortly:
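HepG2, 24 hr dosing, 0.39–200 uM in duplicate, 0.5% DMSO; formaldehyde fix (3.7%), 0.5% Triton X-100; anti-phospho-c-Jun + Cy3 secondary, Hoechst counterstain; ArrayScan imaging; bidirectional curve fit vs DMSO baseline.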

Assay [17] is described as follows: APR_HepG2_p53Act_72hr: Apredica 72-hour HepG2 Assay for p53 Activation (AID 2282923).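 Further: average cellular p53 protein immunofluorescence intensity in HepG2 cells.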 The settings on record: high-content imaging, actives raise or lower the signal. Put shortly:
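HepG2 cells exposed 72 h to 0.39–200 uM in 0.5% DMSO, duplicates. Fixed, permeabilized cells immunostained for p53 (Cy5) with Hoechst; imaged at 20x, fluorescence analyzed bidirectionally against DMSO.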

The nature of assay [18]: APR_HepG2_MitoMass_72hr: Apredica 72-hour HepG2 Assay for Mitochondrial Mass (AID 2282924).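 Further: MitoTracker Red CMXRos stain intensity per cell imaged as mitochondrial mass.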 The following applies: high-content imaging, actives raise or lower the signal. In short, it runs like this:
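HepG2, 72 hr cmpd, 10 conc 0.39–200 uM in dup, DMSO 0.5% v/v. MitoTracker Red CMXRos 250 nM 30 min pre-fix; formaldehyde 3.7% fix 30 min RT. HCS imaging, gain/loss fit vs DMSO.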

The nature of assay [19]: APR_HepG2_CellCycleArrest_72hr: Apredica 72-hour HepG2 Assay for Cell Cycle Arrest (AID 2282914). The settings on record: high-content imaging, actives raise or lower the signal. Put shortly:
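HepG2 cells exposed 72 h in duplicate to 0.39–200 uM compound, 0.5% DMSO final. Formaldehyde-fixed, Hoechst 33342-stained nuclei imaged at 20x, six fields per well; DNA content per valid cell quantified by cell-cycle image analysis, bidirectional fit versus DMSO.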

A word on the AC50: it is the concentration at which the activity in the assay is half-maximal.

`Oc1ccccc1-c1ccccc1`: the AC50 in [1] is 82.1 µM (active). Moreover, the molecule was classed as inactive in assay [2], in assay [3], in [4], in assay [5], in assay [6] and in assay [7]. Moreover, the result in [8], in assay [9], in assay [10], in assay [11], in assay [12] and in assay [13] was inactive. Moreover, the call in assay [14], in assay [15], in assay [16], in assay [17] and in [18] was inactive.
Consider `C=CC1(C)OC(=O)N(c2cc(Cl)cc(Cl)c2)C1=O` (stereo unspecified), for which the molecule was called inactive in assay [1], in [2], in [4], in assay [5], in assay [6] and in [7]. For the same molecule, the outcome in assay [8], in assay [9], in [10], in [11], in [12] and in assay [13] was inactive. The outcome in assay [14], in assay [15], in assay [16], in assay [17] and in [18] was inactive.
Consider `CNC(=S)S`, for which the AC50 was 20.5 µM (active) in [1]; 74.4 µM (active) in assay [4]; 85.2 µM (active) in assay [5]; 36.7 µM (active) in assay [9]; 11.3 µM (active) in assay [10]; 13.5 µM (active) in assay [12]. For the same molecule, the AC50 in [13] is 26.2 µM (active); in [14] it was 32.9 µM (active). Also, the result in [2], in [6], in assay [7], in [8], in assay [11] and in [15] was inactive. Also, the outcome in [16], in assay [17] and in [18] was inactive.
For the molecule `COC(=O)C=C(C)OP(=O)(OC)OC`, the molecule was called inactive in assay [1], in assay [2], in assay [4], in assay [5], in [6] and in assay [7]. For the same molecule, the result in assay [8], in assay [19], in assay [9], in assay [10], in assay [11] and in [12] was inactive. Besides, the molecule was called inactive in [13], in assay [14], in assay [15], in assay [16], in assay [17] and in assay [18].
Take `O=C(O)c1nc(Cl)ccc1Cl`: the outcome in assay [1], in assay [2], in assay [4], in assay [5], in [6] and in assay [7] was inactive. The call in assay [8], in assay [9], in [10], in [11], in assay [12] and in assay [13] was inactive. For the same molecule, the result in assay [14], in assay [15], in assay [16], in assay [17] and in assay [18] was inactive.
As to `CCNc1nc(Cl)nc(NC(C)C)n1`, the call in assay [1], in assay [2], in assay [4], in assay [5], in assay [6] and in assay [7] was inactive. Moreover, the molecule was classed as inactive in [8], in assay [9], in [10], in [11], in assay [12] and in assay [13]. Also, the result in assay [14], in assay [15], in assay [16], in assay [17] and in assay [18] was inactive.
Turning to `COP(N)(=O)SC` (stereo unspecified), the molecule was classed as inactive in [1], in assay [2], in [4], in assay [5], in assay [6] and in assay [7]. The result in assay [8], in assay [9], in assay [10], in [11], in [12] and in [13] was inactive. Further, the result in [14], in [15], in assay [16], in [17] and in assay [18] was inactive.
